# The campaign covered roughly 5,500 compounds. About 2,000 (36%) were called active. Roughly 18% stayed inconclusive and do not appear here. Some of the results follow. A number with no mark means an inactive call. Cut-off read from the data, not from the text of the source: active = normalized growth mostly below about 0.91 (no sharp cut-off); inconclusive = no clear call, values can overlap the other calls; inactive = mostly above about 0.92.
# Assay: chemical genetic growth profiling, strain panel (AID 1159580);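 note: tested at 20 µM; growth read once vehicle control cultures reached saturation at 30 °C; 1 = growth at the plate median or of vehicle wells; lower values mean less growth of the strain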
# Conditions: growth OD
# [1] = S. cerevisiae deletion strains, locus YAL013W, strain DEP1, hits give low values
# [2] = S. cerevisiae deletion strains, locus YGR078C, strain PAC10, hits give low values
# [3] = S. cerevisiae deletion strains, locus YJR075W, strain HOC1, hits give low values
# [4] = S. cerevisiae deletion strains, locus YMR307W, strain GAS1, hits give low values
# [5] = S. cerevisiae deletion strains, locus YNL322C, strain KRE1, hits give low values
# [6] = S. cerevisiae deletion strains, locus YPL055C, strain LGE1, hits give low values
# [7] = S. cerevisiae deletion strains, locus YBR229C, strain ROT2, hits give low values
# [8] = S. cerevisiae deletion strains, locus YDL101C, strain DUN1, hits give low values
# [9] = S. cerevisiae deletion strains, locus YDR150W, strain NUM1, hits give low values
# [10] = S. cerevisiae deletion strains, locus YEL061C, strain CIN8, hits give low values
# [11] = S. cerevisiae deletion strains, locus YHR030C, strain SLT2, hits give low values
# [12] = S. cerevisiae deletion strains, locus YHR087W, strain rtc3, hits give low values
# [13] = S. cerevisiae deletion strains, locus YJR043C, strain POL32, hits give low values
# [14] = S. cerevisiae deletion strains, locus YLR039C, strain RIC1, hits give low values
# [15] = S. cerevisiae deletion strains, locus YLR058C, strain SHM2 (second series), hits give low values
# [16] = S. cerevisiae deletion strains, locus YLR085C, strain ARP6, hits give low values
# [17] = S. cerevisiae deletion strains, locus YLR262C, strain YPT6, hits give low values
# [18] = S. cerevisiae deletion strains, locus YML094W, strain GIM5, hits give low values
# [19] = S. cerevisiae deletion strains, locus YMR219W, strain ESC1, hits give low values
# [20] = S. cerevisiae deletion strains, locus YMR263W, strain SAP30, hits give low values
# [21] = S. cerevisiae deletion strains, locus YNL153C, strain GIM3, hits give low values
# [22] = S. cerevisiae deletion strains, locus YNL298W, strain CLA4 (second series), hits give low values
# [23] = S. cerevisiae deletion strains, locus YNR030W, strain Alg12, hits give low values
# [24] = S. cerevisiae deletion strains, locus YPL241C, strain CIN2, hits give low values
# [25] = S. cerevisiae deletion strains, locus YPR135W, strain CTF4, hits give low values
smiles,measurement,setting,value
CCNC(=O)C1OC(n2cnc3c(NCc4ccccc4)ncnc32)C(O)C1O (stereo unspecified),normalized growth,[1],0.989
same,normalized growth,"S. cerevisiae deletion strains, locus YAL040C, strain CLN3, hits give low values",0.987
same,normalized growth,"S. cerevisiae deletion strains, locus YCL061C, strain MRC1 (second series), hits give low values",1.01
same,normalized growth,"S. cerevisiae deletion strains, locus YDR363W, strain ESC2, hits give low values",0.958
same,normalized growth,"S. cerevisiae deletion strains, locus YER002W, strain NOP16, hits give low values",1.01
same,normalized growth,[2],0.979
same,normalized growth,[3],1
same,normalized growth,[4],1
same,normalized growth,"S. cerevisiae deletion strains, locus YNL128W, strain TEP1, hits give low values",0.959
same,normalized growth,"S. cerevisiae deletion strains, locus YNL175C, strain NOP13, hits give low values",0.967
same,normalized growth,"S. cerevisiae deletion strains, locus YNL197C, strain WHI3, hits give low values",0.95
same,normalized growth,"S. cerevisiae deletion strains, locus YNL224C, strain SQS1, hits give low values",0.984
same,normalized growth,[5],0.99
same,normalized growth,"S. cerevisiae deletion strains, locus YOR083W, strain WHI5 (second series), hits give low values",0.956
same,normalized growth,[6],1
Cc1noc(N)c1C(N)=S,normalized growth,[1],0.986
same,normalized growth,[7],1
same,normalized growth,[8],1.02
same,normalized growth,"S. cerevisiae deletion strains, locus YDL134C, strain PPH21, hits give low values",0.993
same,normalized growth,[9],1
same,normalized growth,[10],1
same,normalized growth,[2],1.02
same,normalized growth,[11],1.05
same,normalized growth,[12],1
same,normalized growth,[13],1.01
same,normalized growth,[3],1.05
same,normalized growth,[14],1.05
same,normalized growth,[15],1
same,normalized growth,[16],1.17
same,normalized growth,[17],1.01
same,normalized growth,[18],0.99
same,normalized growth,[19],1.01
same,normalized growth,[20],1
same,normalized growth,[21],1.01
same,normalized growth,[22],1.03
same,normalized growth,[5],0.998
same,normalized growth,[23],0.995
same,normalized growth,[6],1.01
same,normalized growth,[24],1.17 [resistant] (active)
same,normalized growth,[25],0.982
same,normalized growth,"S. cerevisiae strains, strain wild type, hits give low values",0.986
Cc1noc(C)c1NC(N)=O,normalized growth,[1],0.994
same,normalized growth,[7],0.989
same,normalized growth,[8],0.974
same,normalized growth,[9],0.979
same,normalized growth,[10],0.981
same,normalized growth,[2],0.983
same,normalized growth,"S. cerevisiae deletion strains, locus YGR229C, strain SMI1, hits give low values",1.03
same,normalized growth,[11],1.04
same,normalized growth,[12],0.968
same,normalized growth,"S. cerevisiae deletion strains, locus YJL187C, strain SWE1, hits give low values",0.998
same,normalized growth,[13],0.995
same,normalized growth,[3],1.04
same,normalized growth,"S. cerevisiae deletion strains, locus YKL190W, strain CNB1, hits give low values",1.01
same,normalized growth,[14],0.97
same,normalized growth,[15],0.992
same,normalized growth,[16],1.01
same,normalized growth,[17],0.997
same,normalized growth,[18],0.952
same,normalized growth,[19],0.993
same,normalized growth,[20],1.03
same,normalized growth,[4],1.21
same,normalized growth,[21],0.999
same,normalized growth,[22],0.978
same,normalized growth,[5],0.987
same,normalized growth,[23],0.987
same,normalized growth,"S. cerevisiae deletion strains, locus YOL006C, strain TOP1, hits give low values",1.04
same,normalized growth,[6],0.975
same,normalized growth,[24],0.986
same,normalized growth,[25],0.898
OC1CCN(c2cc(C(F)(F)F)nc3cc(Cl)cc(Cl)c23)CC1,normalized growth,"S. cerevisiae deletion strains, locus YAR019C, strain CDC15, hits give low values",0.982
same,normalized growth,"S. cerevisiae deletion strains, locus YBL105C, strain PKC1, hits give low values",0.984
same,normalized growth,"S. cerevisiae deletion strains, locus YBR135W, strain CKS1, hits give low values",0.978
same,normalized growth,"S. cerevisiae deletion strains, locus YBR136W, strain MEC1, hits give low values",0.978
same,normalized growth,"S. cerevisiae deletion strains, locus YBR160W, strain CDC28, hits give low values",0.973
same,normalized growth,"S. cerevisiae deletion strains, locus YDL017W, strain CDC7, hits give low values",0.977
same,normalized growth,"S. cerevisiae deletion strains, locus YDL028C, strain MPS1, hits give low values",0.982
same,normalized growth,[8],0.976
same,normalized growth,"S. cerevisiae deletion strains, locus YDL108W, strain KIN28, hits give low values",0.979
same,normalized growth,"S. cerevisiae deletion strains, locus YDL132W, strain cdc53, hits give low values",0.969
same,normalized growth,"S. cerevisiae deletion strains, locus YDL214C, strain PRR2, hits give low values",0.98
same,normalized growth,"S. cerevisiae deletion strains, locus YDR052C, strain DBF4, hits give low values",0.989
same,normalized growth,"S. cerevisiae deletion strains, locus YDR054C, strain cdc34, hits give low values",0.969
same,normalized growth,"S. cerevisiae deletion strains, locus YDR226W, strain ADK1, hits give low values",0.973
same,normalized growth,"S. cerevisiae deletion strains, locus YDR477W, strain SNF1, hits give low values",0.913
same,normalized growth,"S. cerevisiae deletion strains, locus YER123W, strain YCK3, hits give low values",0.965
same,normalized growth,"S. cerevisiae deletion strains, locus YER133W, strain GLC7, hits give low values",0.971
same,normalized growth,"S. cerevisiae deletion strains, locus YFL009W, strain cdc4, hits give low values",0.986
same,normalized growth,"S. cerevisiae deletion strains, locus YFL029C, strain CAK1, hits give low values",0.984
same,normalized growth,"S. cerevisiae deletion strains, locus YFR003C, strain YPI1, hits give low values",0.978
same,normalized growth,"S. cerevisiae deletion strains, locus YFR019W, strain FAB1, hits give low values",1
same,normalized growth,"S. cerevisiae deletion strains, locus YFR028C, strain CDC14, hits give low values",0.979
same,normalized growth,"S. cerevisiae deletion strains, locus YGR040W, strain KSS1, hits give low values",0.921
same,normalized growth,"S. cerevisiae deletion strains, locus YGR052W, strain FMP48, hits give low values",1.1
same,normalized growth,"S. cerevisiae deletion strains, locus YGR092W, strain DBF2, hits give low values",0.994
same,normalized growth,[11],0.793 (active)
same,normalized growth,"S. cerevisiae deletion strains, locus YHR079C, strain IRE1, hits give low values",0.979
same,normalized growth,"S. cerevisiae deletion strains, locus YHR082C, strain KSP1, hits give low values",1.06
same,normalized growth,"S. cerevisiae deletion strains, locus YHR205W, strain SCH9, hits give low values",0.975
same,normalized growth,"S. cerevisiae deletion strains, locus YIL147C, strain SLN1, hits give low values",0.976
same,normalized growth,"S. cerevisiae deletion strains, locus YJL095W, strain BCK1, hits give low values",0.887
same,normalized growth,"S. cerevisiae deletion strains, locus YJL128C, strain PBS2, hits give low values",0.989
same,normalized growth,"S. cerevisiae deletion strains, locus YJL157C, strain FAR1, hits give low values",0.972
same,normalized growth,"S. cerevisiae deletion strains, locus YJR016C, strain ILV3, hits give low values",0.984
same,normalized growth,"S. cerevisiae deletion strains, locus YJR066W, strain TOR1 (second series), hits give low values",0.963
same,normalized growth,"S. cerevisiae deletion strains, locus YJR066W, strain TOR1, hits give low values",0.938
same,normalized growth,"S. cerevisiae deletion strains, locus YKL048C, strain ELM1, hits give low values",0.979
same,normalized growth,"S. cerevisiae deletion strains, locus YKL067W, strain YNK1, hits give low values",0.977
same,normalized growth,"S. cerevisiae deletion strains, locus YKL101W, strain HSL1, hits give low values",0.984
same,normalized growth,"S. cerevisiae deletion strains, locus YKL193C, strain SDS22, hits give low values",0.969
same,normalized growth,"S. cerevisiae deletion strains, locus YKL203C, strain TOR2, hits give low values",0.987
same,normalized growth,"S. cerevisiae deletion strains, locus YLR113W, strain HOG1, hits give low values",0.951
same,normalized growth,"S. cerevisiae deletion strains, locus YLR133W, strain CKI1, hits give low values",0.976
same,normalized growth,"S. cerevisiae deletion strains, locus YLR403W, strain SFP1, hits give low values",0.992
same,normalized growth,"S. cerevisiae deletion strains, locus YML070W, strain DAK1, hits give low values",0.969
same,normalized growth,"S. cerevisiae deletion strains, locus YMR001C, strain CDC5, hits give low values",0.971
same,normalized growth,"S. cerevisiae deletion strains, locus YMR205C, strain PFK2 (second series), hits give low values",0.975
same,normalized growth,"S. cerevisiae deletion strains, locus YMR277W, strain FCP1, hits give low values",0.97
same,normalized growth,"S. cerevisiae deletion strains, locus YNL006W, strain LST8, hits give low values",0.968
same,normalized growth,"S. cerevisiae deletion strains, locus YNL020C, strain ARK1, hits give low values",0.972
same,normalized growth,"S. cerevisiae deletion strains, locus YNL161W, strain CBK1, hits give low values",0.975
same,normalized growth,"S. cerevisiae deletion strains, locus YNL183C, strain NPR1, hits give low values",0.971
same,normalized growth,"S. cerevisiae deletion strains, locus YNL207W, strain RIO2, hits give low values",0.979
same,normalized growth,"S. cerevisiae deletion strains, locus YNL222W, strain SSU72, hits give low values",0.98
same,normalized growth,"S. cerevisiae deletion strains, locus YNL307C, strain MCK1 (second series), hits give low values",0.962
same,normalized growth,"S. cerevisiae deletion strains, locus YOL078W, strain AVO1, hits give low values",0.98
same,normalized growth,"S. cerevisiae deletion strains, locus YOL136C, strain PFK27, hits give low values",0.981
same,normalized growth,"S. cerevisiae deletion strains, locus YOR061W, strain CKA2, hits give low values",0.964
same,normalized growth,"S. cerevisiae deletion strains, locus YOR119C, strain RIO1, hits give low values",1.01
same,normalized growth,"S. cerevisiae deletion strains, locus YOR231W, strain MKK1, hits give low values",0.946
same,normalized growth,"S. cerevisiae deletion strains, locus YOR329C, strain SCD5, hits give low values",0.986
same,normalized growth,"S. cerevisiae deletion strains, locus YPL031C, strain PHO85, hits give low values",0.908
same,normalized growth,"S. cerevisiae deletion strains, locus YPL153C, strain RAD53, hits give low values",0.937
same,normalized growth,"S. cerevisiae deletion strains, locus YPL204W, strain HRR25, hits give low values",0.938
same,normalized growth,"S. cerevisiae deletion strains, locus YPL209C, strain IPL1, hits give low values",0.971
same,normalized growth,"S. cerevisiae deletion strains, locus YPL256C, strain CLN2, hits give low values",0.947
same,normalized growth,"S. cerevisiae deletion strains, locus YPR025C, strain CCL1, hits give low values",0.969
same,normalized growth,"S. cerevisiae deletion strains, locus YPR106W, strain ISR1, hits give low values",0.991
same,normalized growth,"S. cerevisiae deletion strains, locus YPR111W, strain DBF20, hits give low values",0.985
same,normalized growth,"S. cerevisiae deletion strains, strain NNK1, hits give low values",1
same,normalized growth,"S. cerevisiae deletion strains, strain TSCII, hits give low values",0.97
